Measured values reported in a collection of fitness landscapes (doi:10.1126/science.1257360).
In all, about 140,000 sequences were measured (“enrichment ratio after two sorts for PhoP signalling”: median about 0, highest 2% from about 11 on). The sample as a whole holds a higher share of the highest values than the screen did.

B1: PhoQ; a variant is named by its letters at X, in order, P23837 (parent)
chain: MKKLLRLFFPLSLRVRFLLATAAVVLVLSLAYGMVALIGYSVSFDKTTFRLLRGESNLFYTLAKWENNKLHVELPENIDKQSPTMTLIYDENGQLLWAQRDVPWLMKMIQPDWLKSNGFHEIEADVNDTSLLLSGDHSIQQQLQEVREDDDDAEMTHSVAVNVYPATSRMPKLTIVVVDTIPVELKSSYMVWSWFIYVLSANLLLVIPLLWVAAWWSLRPIEALAKEVRELEEHNRELLNPATTRELTSLVRNLNRLLKSERERYDKYRTTLTDLTHSLKTPLXXLQXXLRSLRSEKMSVSDAEPVMLEQISRISQQIGYYLHRASMRGGTLLSRELHPVAPLLDNLTSALNKVYQRKGVNISLDISPEISFVGEQNDFVEVMGNVLDNACKYCLEFVEISARQTDEHLYIVVEDDGPGIPLSKREVIFDRGQRVDTLRPGQGVGLAVAREITEQYEGKIVAGESMLGGARMEVIFGRQHSAPKDE

Variants of: B1
Assay: enrichment ratio after two sorts for PhoP signalling (ratio (wild type AVST 3.29)); higher = more functional
Details: with PhoP (E. coli)

Variant	enrichment ratio
MWPS	≤ 0.25
VCLF	0.991
LARM	≤ 0.25
VEST	4.04
APVK	≤ 0.25
HAAR	≤ 0.25
AICE	14.2
AHCE	≤ 0.25
AIIE	≤ 0.25
HKRT	≤ 0.25
NRGY	≤ 0.25
DMWC	≤ 0.25
ANAV	14.3
TNAT	11
MNAS	6.24
SNAE	7.95
TNAE	≤ 0.25
AKAV	0.73
ANAE	≤ 0.25
SQAV	6.43
SNAV	12.6
MNAV	2.67
TNAS	13.9
TNAV	27.6
VMEP	≤ 0.25
SHGD	≤ 0.25

Variant	enrichment ratio
NFGC	≤ 0.25
DFHC	≤ 0.25
QAAF	≤ 0.25
RPYT	≤ 0.25
MNAA	8.61
TNAD	≤ 0.25
ANLT	4.56
ANNT	≤ 0.25
TNAA	13.7
ANAT	17.7
HRYS	≤ 0.25
LMNM	≤ 0.25
NMWP	≤ 0.25
SAMD	≤ 0.25
KACQ	≤ 0.25
SACE	11.7
SACK	0.562
SAPE	≤ 0.25
SAAM	7.53
SACQ	13.5
SAQP	≤ 0.25
SACI	13.7
WVWC	≤ 0.25
YMTW	≤ 0.25
YYYE	≤ 0.25
RLRN	≤ 0.25

Variant	enrichment ratio
SGRV	≤ 0.25
NHQI	≤ 0.25
PTQI	≤ 0.25
TAPA	≤ 0.25
TQRI	≤ 0.25
SHQI	≤ 0.25
KQQI	≤ 0.25
LAQI	≤ 0.25
LQQI	≤ 0.25
TKQI	17.5
TQQI	11.5
TAQI	23.7
THQI	24.1
IYTC	≤ 0.25
SRID	≤ 0.25
LRCL	≤ 0.25
VTSC	≤ 0.25
QCKT	≤ 0.25
MFMN	≤ 0.25
YQKV	≤ 0.25
GKEW	≤ 0.25
KAQI	≤ 0.25
TLQI	14.7
KSQI	≤ 0.25
VMGP	≤ 0.25
DKIR	≤ 0.25

Variant	enrichment ratio
PQLM	≤ 0.25
KNVL	≤ 0.25
EARA	≤ 0.25
FQWE	1.71
SHME	≤ 0.25
LTME	≤ 0.25
AAMY	≤ 0.25
ATME	7.5
TDVE	≤ 0.25
AAME	30.8
TDME	11.5
AAPE	≤ 0.25
AHME	12.2
AIME	1.65
THME	49
NHME	≤ 0.25
YSHD	≤ 0.25
PTCC	≤ 0.25
MPHN	≤ 0.25
RHYV	≤ 0.25
TAVD	≤ 0.25
SIIF	0.435
LTVM	≤ 0.25
MTTM	18.5
MTRM	≤ 0.25
YTVM	≤ 0.25

Variant	enrichment ratio
MTIV	≤ 0.25
FEVA	≤ 0.25
MKTM	≤ 0.25
GTVM	36.9
FEVM	11.6
MTIM	25.3
FCVM	≤ 0.25
MTTD	≤ 0.25
FLDD	≤ 0.25
FDRW	≤ 0.25
VFHM	≤ 0.25
MSQP	≤ 0.25
KNYG	≤ 0.25
SEVM	18.7
IQVM	≤ 0.25
SAVM	4.22
SCVM	8.76
GLAL	12.9
HEGM	≤ 0.25
SLVM	2.29
PLAL	≤ 0.25
GYAL	≤ 0.25
HEVM	24.4
HEVA	≤ 0.25
SQVM	19.6
LWIF	≤ 0.25

Variant	enrichment ratio
NFST	≤ 0.25
PYQI	≤ 0.25
GTRE	≤ 0.25
SHDG	1.66
NEVM	7.03
MTVM	12.8
MTPM	≤ 0.25
MEVM	12.9
MAVM	≤ 0.25
MTVA	≤ 0.25
KYVM	≤ 0.25
GNVM	22.8
GIVM	3.78
LNVM	≤ 0.25
ITVM	≤ 0.25
STVM	16.3
WVID	≤ 0.25
KGWL	≤ 0.25
GFAY	≤ 0.25
QNPQ	≤ 0.25
VYSV	≤ 0.25
IADP	≤ 0.25
TERG	≤ 0.25
EIGI	≤ 0.25
GLTA	≤ 0.25
GLCK	≤ 0.25

Variant	enrichment ratio
GLTI	11.7
GDSM	2.79
GLTC	≤ 0.25
GLWM	≤ 0.25
GLSM	12.3
GLVM	16.2
GLSF	4.58
RFTN	≤ 0.25
RWLE	≤ 0.25
LIDA	≤ 0.25
LWYT	≤ 0.25
VRCA	≤ 0.25
SCQC	≤ 0.25
TMMD	≤ 0.25
TMSR	≤ 0.25
TMMS	14.5
TMSQ	13.5
TMSA	15.1
KMMN	≤ 0.25
DMSA	≤ 0.25
TMGK	≤ 0.25
TMMW	≤ 0.25
DMMN	≤ 0.25
MMSA	≤ 0.25
TMMN	11.5
FINQ	≤ 0.25

Variant	enrichment ratio
DCDV	≤ 0.25
ECGF	≤ 0.25
EREC	≤ 0.25
TNHL	≤ 0.25
WDRM	≤ 0.25
KETS	≤ 0.25
RLAR	≤ 0.25
DGIV	≤ 0.25
KMLV	≤ 0.25
FDFL	≤ 0.25
TMWG	≤ 0.25
TMTG	3.06
TMGG	15.7
TMSK	≤ 0.25
MMMT	≤ 0.25
TMMV	4.75
TMMG	23.4
TMWT	≤ 0.25
TMMT	22.9
TMVG	≤ 0.25
DMSI	≤ 0.25
TMSI	14.2
